Test results: ChEMBL document CHEMBL1961873, “Compounds: GSK PKIS; Assays: Nanosyn kinase panel” (2012)
Values joined by “and” are separate entries in the source; they are usually repeats but may differ in a detail not shown here. Equal values may be shown once.

Experiments:
[1] = target: Casein kinase I isoform gamma-2 (Homo sapiens) (UniProt P78368); conditions: at 1 µM
[2] = target: Casein kinase I isoform gamma-3 (Homo sapiens) (UniProt Q9Y6M4); conditions: at 0.1 µM
[3] = target: Casein kinase I isoform gamma-3 (Homo sapiens) (UniProt Q9Y6M4); conditions: at 1 µM
[4] = target: Cyclin-dependent kinase 1 (Homo sapiens) (UniProt P06493); conditions: at 0.1 µM
[5] = target: Cyclin-dependent kinase 1 (Homo sapiens) (UniProt P06493); conditions: at 1 µM
[6] = target: Cyclin-dependent kinase 2 (Homo sapiens) (UniProt P24941); conditions: at 0.1 µM
[7] = target: Cyclin-dependent kinase 2 (Homo sapiens) (UniProt P24941); conditions: at 1 µM
[8] = target: Cyclin-dependent kinase 2 (Homo sapiens) (UniProt P24941); conditions: at 0.1 µM; remark: listed apart in the source
[9] = target: Cyclin-dependent kinase 2 (Homo sapiens) (UniProt P24941); conditions: at 1 µM; remark: listed apart in the source
[10] = target: T1, CDK3/Cyclin E (Homo sapiens) (UniProt P24864+Q00526); conditions: at 0.1 µM
[11] = target: T1, CDK3/Cyclin E (Homo sapiens); conditions: at 1 µM
[12] = target: Cyclin-dependent kinase 4 (Homo sapiens) (UniProt P11802); conditions: at 0.1 µM
[13] = target: Cyclin-dependent kinase 4 (Homo sapiens) (UniProt P11802); conditions: at 1 µM
[14] = target: Cyclin-dependent kinase 5 (Homo sapiens) (UniProt Q00535); conditions: at 0.1 µM
[15] = target: Cyclin-dependent kinase 5 (Homo sapiens) (UniProt Q00535); conditions: at 1 µM
[16] = target: Cyclin-dependent kinase 6 (Homo sapiens) (UniProt Q00534); conditions: at 0.1 µM
[17] = target: Cyclin-dependent kinase 6 (Homo sapiens) (UniProt Q00534); conditions: at 1 µM
[18] = target: Dual specificity protein kinase CLK2 (Homo sapiens) (UniProt P49760); conditions: at 0.1 µM
[19] = target: Dual specificity protein kinase CLK2 (Homo sapiens) (UniProt P49760); conditions: at 1 µM
[20] = target: Dual specificity protein kinase CLK3 (Homo sapiens) (UniProt P49761); conditions: at 0.1 µM
Chain of Dual specificity protein kinase CLK3 (Homo sapiens) (P49761 whole entry, looked up): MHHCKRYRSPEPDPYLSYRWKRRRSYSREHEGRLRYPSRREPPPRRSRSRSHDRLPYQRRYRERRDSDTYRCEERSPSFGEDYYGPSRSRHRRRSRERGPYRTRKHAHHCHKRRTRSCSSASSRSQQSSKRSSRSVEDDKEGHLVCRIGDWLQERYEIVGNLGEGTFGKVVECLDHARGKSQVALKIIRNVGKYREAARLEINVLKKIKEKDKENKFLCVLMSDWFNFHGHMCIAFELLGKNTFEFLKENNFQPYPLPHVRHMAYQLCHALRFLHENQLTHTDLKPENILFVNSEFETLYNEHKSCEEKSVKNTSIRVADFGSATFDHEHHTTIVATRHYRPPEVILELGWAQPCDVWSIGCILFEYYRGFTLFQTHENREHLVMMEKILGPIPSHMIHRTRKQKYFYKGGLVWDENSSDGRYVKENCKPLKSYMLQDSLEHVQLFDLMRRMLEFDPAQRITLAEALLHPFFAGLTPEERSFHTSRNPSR

Chain of Cyclin-dependent kinase 5 (Homo sapiens) (Q00535 whole entry, looked up): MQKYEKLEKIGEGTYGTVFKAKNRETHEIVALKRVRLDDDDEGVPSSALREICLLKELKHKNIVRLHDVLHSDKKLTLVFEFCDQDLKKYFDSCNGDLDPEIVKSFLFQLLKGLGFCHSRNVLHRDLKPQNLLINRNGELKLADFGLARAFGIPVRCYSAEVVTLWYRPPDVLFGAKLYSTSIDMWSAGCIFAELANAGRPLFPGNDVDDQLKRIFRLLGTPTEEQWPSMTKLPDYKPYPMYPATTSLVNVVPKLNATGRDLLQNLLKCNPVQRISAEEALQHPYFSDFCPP
Chain of Dual specificity protein kinase CLK2 (Homo sapiens) (P49760 whole entry, looked up): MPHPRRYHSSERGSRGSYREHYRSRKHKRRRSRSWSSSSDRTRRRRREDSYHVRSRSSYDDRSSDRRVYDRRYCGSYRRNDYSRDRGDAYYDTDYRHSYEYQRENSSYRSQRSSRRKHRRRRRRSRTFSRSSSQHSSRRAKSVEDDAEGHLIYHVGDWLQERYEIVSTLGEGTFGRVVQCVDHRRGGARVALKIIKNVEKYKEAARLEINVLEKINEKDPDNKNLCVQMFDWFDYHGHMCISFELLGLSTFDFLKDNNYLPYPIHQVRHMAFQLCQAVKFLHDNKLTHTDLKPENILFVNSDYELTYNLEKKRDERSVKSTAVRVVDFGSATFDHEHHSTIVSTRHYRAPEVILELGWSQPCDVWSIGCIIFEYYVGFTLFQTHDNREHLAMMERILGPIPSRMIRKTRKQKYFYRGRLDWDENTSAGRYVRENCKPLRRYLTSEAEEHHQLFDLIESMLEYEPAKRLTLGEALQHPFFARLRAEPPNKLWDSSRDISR
Chain of Cyclin-dependent kinase 6 (Homo sapiens) (Q00534 whole entry): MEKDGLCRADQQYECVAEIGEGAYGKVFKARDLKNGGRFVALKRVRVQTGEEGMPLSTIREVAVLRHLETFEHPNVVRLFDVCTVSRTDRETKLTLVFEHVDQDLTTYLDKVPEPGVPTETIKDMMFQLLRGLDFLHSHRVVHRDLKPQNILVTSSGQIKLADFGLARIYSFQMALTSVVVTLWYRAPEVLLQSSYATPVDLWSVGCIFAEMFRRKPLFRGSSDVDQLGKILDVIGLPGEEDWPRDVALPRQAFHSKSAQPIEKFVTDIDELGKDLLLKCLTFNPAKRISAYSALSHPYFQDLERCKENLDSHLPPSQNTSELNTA
Chain of Cyclin-dependent kinase 4 (Homo sapiens) (P11802 whole entry): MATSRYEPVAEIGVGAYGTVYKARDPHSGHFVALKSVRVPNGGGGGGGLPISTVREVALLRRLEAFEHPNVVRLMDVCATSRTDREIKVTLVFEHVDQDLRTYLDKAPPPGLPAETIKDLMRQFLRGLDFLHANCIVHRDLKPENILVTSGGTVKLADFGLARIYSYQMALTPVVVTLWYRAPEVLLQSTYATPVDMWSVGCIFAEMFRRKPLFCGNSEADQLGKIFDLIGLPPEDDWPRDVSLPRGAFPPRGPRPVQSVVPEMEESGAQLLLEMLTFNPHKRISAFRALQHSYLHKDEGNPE
Chain of Cyclin-dependent kinase 1 (Homo sapiens) (P06493 whole entry, looked up): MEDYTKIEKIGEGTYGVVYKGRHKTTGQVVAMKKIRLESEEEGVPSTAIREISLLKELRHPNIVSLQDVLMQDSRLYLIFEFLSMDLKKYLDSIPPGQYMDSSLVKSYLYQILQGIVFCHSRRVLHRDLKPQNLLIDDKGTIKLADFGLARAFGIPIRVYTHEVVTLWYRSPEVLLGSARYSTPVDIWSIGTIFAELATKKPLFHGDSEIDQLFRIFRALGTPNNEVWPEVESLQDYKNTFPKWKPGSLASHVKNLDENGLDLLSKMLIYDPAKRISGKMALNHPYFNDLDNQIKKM
T1 sequence (P24864 whole entry, looked up): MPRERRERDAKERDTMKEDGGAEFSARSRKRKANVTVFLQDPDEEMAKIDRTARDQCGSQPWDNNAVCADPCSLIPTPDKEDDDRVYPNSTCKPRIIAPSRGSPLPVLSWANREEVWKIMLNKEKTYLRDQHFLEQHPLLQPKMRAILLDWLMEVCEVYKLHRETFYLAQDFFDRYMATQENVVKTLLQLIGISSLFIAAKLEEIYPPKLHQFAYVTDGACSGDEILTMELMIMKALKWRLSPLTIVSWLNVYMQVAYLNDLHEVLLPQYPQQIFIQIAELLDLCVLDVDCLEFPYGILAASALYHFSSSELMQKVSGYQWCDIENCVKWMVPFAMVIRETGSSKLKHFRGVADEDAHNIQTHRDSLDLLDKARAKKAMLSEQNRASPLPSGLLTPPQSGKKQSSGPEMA
T1 sequence (Q00526 whole entry, looked up): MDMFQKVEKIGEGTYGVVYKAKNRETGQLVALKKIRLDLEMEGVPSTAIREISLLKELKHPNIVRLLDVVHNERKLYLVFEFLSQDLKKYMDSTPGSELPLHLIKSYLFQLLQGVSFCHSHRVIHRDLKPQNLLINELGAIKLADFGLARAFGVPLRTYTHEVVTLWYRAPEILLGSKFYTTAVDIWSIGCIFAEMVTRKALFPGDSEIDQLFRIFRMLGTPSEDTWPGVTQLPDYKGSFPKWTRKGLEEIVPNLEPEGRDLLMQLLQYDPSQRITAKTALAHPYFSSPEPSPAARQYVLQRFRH
Chain of Casein kinase I isoform gamma-2 (Homo sapiens) (P78368 whole entry, looked up, canonical isoform): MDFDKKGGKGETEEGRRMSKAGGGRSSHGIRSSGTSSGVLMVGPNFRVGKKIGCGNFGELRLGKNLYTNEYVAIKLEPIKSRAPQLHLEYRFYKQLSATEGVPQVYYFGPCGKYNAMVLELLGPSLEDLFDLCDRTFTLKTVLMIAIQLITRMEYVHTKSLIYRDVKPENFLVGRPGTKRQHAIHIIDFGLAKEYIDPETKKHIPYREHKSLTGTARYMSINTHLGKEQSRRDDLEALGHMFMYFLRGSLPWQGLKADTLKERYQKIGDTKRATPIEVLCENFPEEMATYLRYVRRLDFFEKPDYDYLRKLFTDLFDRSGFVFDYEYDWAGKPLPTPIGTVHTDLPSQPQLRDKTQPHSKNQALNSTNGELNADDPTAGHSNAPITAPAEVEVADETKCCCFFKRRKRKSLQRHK
Chain of Casein kinase I isoform gamma-3 (Homo sapiens) (Q9Y6M4 whole entry, looked up, canonical isoform): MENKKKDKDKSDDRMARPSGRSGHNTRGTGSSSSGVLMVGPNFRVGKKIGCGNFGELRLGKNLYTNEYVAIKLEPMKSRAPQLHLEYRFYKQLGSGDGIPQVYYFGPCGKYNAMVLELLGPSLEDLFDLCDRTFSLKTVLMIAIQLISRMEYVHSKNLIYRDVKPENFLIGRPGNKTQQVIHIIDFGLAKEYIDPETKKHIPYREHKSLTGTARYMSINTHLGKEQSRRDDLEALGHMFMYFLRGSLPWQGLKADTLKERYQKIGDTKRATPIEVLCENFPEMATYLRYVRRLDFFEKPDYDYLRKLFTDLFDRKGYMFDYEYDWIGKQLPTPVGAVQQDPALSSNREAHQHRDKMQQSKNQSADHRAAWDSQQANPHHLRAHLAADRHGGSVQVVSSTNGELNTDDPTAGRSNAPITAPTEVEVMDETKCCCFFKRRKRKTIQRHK

SMILES | inhibition [1] | inhibition [2] | inhibition [3] | inhibition [4] | inhibition [5] [%] | inhibition [6] | inhibition [7] | inhibition [8] | inhibition [9] | inhibition [10] | inhibition [11] | inhibition [12] | inhibition [13] | inhibition [14] | inhibition [15] | inhibition [16] | inhibition [17] | inhibition [18] | inhibition [19] | inhibition [20]
Cc1c2ccc(N(C)c3ccnc(Nc4cccc(S(N)(=O)=O)c4)n3)cc2nn1C | 0.79% | -0.12% | 1.23% | -2.06% | 1.04 | -1.06% | 4.54% | 2.08% | 4.14% | 3.58% | 2.13% | -3.55% | 9.57% | -1.58% | 0.35% | -1.51% | 15.3% | 1.61% | 0.97% | -1.14%
CN(c1ccc(NC(=O)NCCN2CCOCC2)cc1)c1ccnc(Nc2ccc(CS(C)(=O)=O)cc2)n1 | 1.47% | 2.29% | 2.32% | -0.38% | 2.55 | 1.15% | 11.3% | 3.19% | 4.7% | 0.76% | 0.92% | 0.98% | 2.06% | 0.44% | 2.44% | 5.26% | 4.21% | -0.8% | 2.52% | 0.77%
O=C(O[C@H]1CN[C@H](C#Cc2cc3ncnc(Nc4ccc(OCc5cccc(F)c5)c(Cl)c4)c3s2)C1)N1CCOCC1 | 5.59% | 4.52% | 3.53% | 0.36% | 1.18 | 1.57% | -1.38% | 4.21% | 2.99% | 2.77% | -3.23% | 2.11% | 2.33% | 0.49% | -0.57% | 1.23% | -0.42% | -0.15% | -0.4% | 2.68%
CC1=C(C(=O)Nc2ccc3[nH]ncc3c2)C(c2ccc(F)cc2)N=C(c2ccc(C(F)(F)F)nc2)N1 (stereo not given) | 2.44% | 0.89% | 1.64% | -0.29% | 0.48 | 2.22% | 3.53% | 2.03% | 3.67% | 0.12% | 1.96% | 2.27% | 2.07% | 0.56% | 0.43% | 2.17% | 1.9% | 0.46% | -0.11% | 1.34%
CCn1c(-c2nonc2N)nc2cncc(C(=O)NCCNC)c21 | 5.17% | 3.69% | 3.84% | 0.45% | 0.67 | 0.58% | 3.6% | 2.89% | 5.11% | -2.24% | 0.12% | 1.73% | 3.94% | -0.65% | 0.97% | -0.66% | 1.38% | 1.2% | 10.5% | -2.71%
NS(=O)(=O)c1ccc(N/N=C2\C(=O)Nc3cccc(CCc4ccncc4)c32)cc1 | 0.54% | 0.32% | 0.29% | 9.4% | 21.9 | 51.4% | 71.6% | 53.5% | 67.7% | 32.4% | 63.6% | 14% | 29.4% | 19.4% | 38.5% | 36.6% | 56.2% | 0.9% | 4.17% | 0.97%
CC1(C)CC(n2cnc(-c3ccc(F)cc3)c2-c2ccnc(N)n2)CC(C)(C)N1 | 0.56% | -0.9% | 5.01% | -0.29% | 0.21 | 1.22% | 0.26% | 1.34% | 0.26% | 2.06% | -0.65% | 1.99% | 2.08% | 0.25% | 0.14% | -2.02% | 1.29% | 0.85% | 0.02% | 0.82%
NS(=O)(=O)c1ccc(N/N=C2\C(=O)Nc3ccc(C(=O)NCc4ccncc4)cc32)cc1 | 4.22% | 1.86% | 5.91% | 31.4% | 71.3 | 84.9% | 110% | 78% | 86.2% | 53.2% | 96.3% | 14% | 52.3% | 47.7% | 79.1% | 8.64% | 58.6% | 2.87% | 36.8% | 1.92%
CN1CCN(Cc2ccc(-c3cc4ncnc(Nc5ccc(OCc6cccc(F)c6)c(Cl)c5)c4s3)o2)CC1 | 4.06% and 5.69% | 2.07% and 2.73% | 3.72% and 4.9% | 1.26% and -0.15% | 3.35 | 2.79% and 0.8% | 5.88% and 5.34% | 3.41% and 3.54% | 4.99% and 6.73% | -1.62% and 3.97% | -0.88% and -0.53% | 0.41% and 3.55% | 4.82% and 8.07% | 1.3% and 1.22% | 2.71% and 2.36% | -3.55% and 3.09% | -1.42% and 9.4% | -0.35% and 2.37% | -0.11% and 1.21% | -0.14% and 1.15%
N#Cc1ccc2c(-c3ccnc(NC4CC4)n3)c(-c3ccc(F)cc3)nn2c1 | 3.98% | 2.06% | 5.03% | 0.15% | -0.22 | 1.26% | 0.36% | 1% | 0.3% | -0.85% | -1.23% | -0.21% | 1.61% | -0.1% | -0.13% | -1.07% | 2.32% | -0.43% | -1.71% | -0.22%
CCCNc1cccc(-n2ncc3c(N/N=C/c4ccncc4)ncnc32)c1 | 1.01% | 1.29% | 0.9% | 2.68% | 22.5 | 7.1% | 42.1% | 1.17% | 9.16% | 0.47% | 9.63% | 0.2% | 9.54% | 1.35% | 12.6% | 3.25% | 10.1% | 3.08% | 10.9% | 0.61%
CNC(=O)c1ncccc1Nc1nc(Nc2cc3c(cc2OC)CCCN3C(=O)CN(C)C)nc2[nH]ccc12 | 5.64% | 2.52% | 6.23% | 1.79% | 5.38 | 2.38% | 9.91% | 7.73% | 9.82% | 3.92% | 1.69% | 5.18% | 11.4% | 3.84% | 6.35% | 3.87% | 7.17% | 54.3% | 93.1% | 1.98%
